Several values for one entry are separate records, joined by “and”; a condition that tells them apart may be missing. Equal entries are not always repeated. Inconclusive results are not listed. Where a call stands in place of a potency, no number is given. Activity calls are given as the source filed them. Unless noted, calls come from the whole dose curve; as a rule, active = well fitted curve in the direction sought with a large enough effect; inconclusive = small, poorly fitted or top-dose-only effect, or another doubt; inactive = no such curve, though single readings can be large; an effect the other way counts as inactive or inconclusive.
Experiments:
[1] = molecular target: alpha-glucosidase (Oryza sativa, rice) (UniProt Q653V4); assay: Counterscreen for Glucocerebrosidase Inhibitors: qHTS Assay for Rice alpha-Glucosidase at pH 5.0 (AID 997)
Summary of the method: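 Endpoint fluorogenic assay at pH 5.0: compounds (0.7 nM to 77 uM) titrated against 4 nM rice enzyme and 400 uM 4-MU-alpha-glucoside for 20 min at room temperature; NaOH/glycine stop, read ex 365/em 440 nm, Hill-fitted AC50.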

[2] = qHTS Assay for Lipid Storage Modulators (AID 1519; calls by dose curve); conditions: Drosophila S3 cells, BODIPY lipid droplet/cell ratio, laser cytometry, cells loaded with oleic acid
Summary of the method: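 Cells seeded at 5,000 per well were treated with compounds over a concentration series and loaded with oleic acid (400 uM, as added). Lipid droplet fluorescence (488 nm excitation, 500-530 nm channel) was read by laser-scanning cytometry and normalized to 20 uM Triacsin C.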

[3] = molecular target: DNA repair nuclease/redox regulator APEX1 (Homo sapiens) (UniProt P27695); assay: qHTS Validation Assay for Inhibitors of the Human Apurinic/apyrimidinic Endonuclease 1 (APE1) (AID 1705; note: potency is the fitted concentration of half-maximal effect;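 for activity change, negative = inhibition: TAMRA fluorescence gain over two minutes as APE1 cuts a quenched THF abasic duplex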)
Sequence of DNA repair nuclease/redox regulator APEX1 (Homo sapiens) (P27695 whole entry, looked up): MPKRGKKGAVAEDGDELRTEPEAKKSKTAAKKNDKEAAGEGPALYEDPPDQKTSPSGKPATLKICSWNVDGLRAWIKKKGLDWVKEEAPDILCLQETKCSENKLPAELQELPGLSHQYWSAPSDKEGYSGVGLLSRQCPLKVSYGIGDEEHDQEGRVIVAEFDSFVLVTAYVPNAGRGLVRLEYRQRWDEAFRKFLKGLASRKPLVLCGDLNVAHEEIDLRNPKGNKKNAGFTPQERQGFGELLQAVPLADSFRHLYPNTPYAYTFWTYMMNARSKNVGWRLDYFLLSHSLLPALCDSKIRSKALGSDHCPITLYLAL
Summary of the method: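 Endonuclease activity of human APE1 is followed as dequenching when the enzyme incises a tetrahydrofuran abasic site in a short duplex labelled 5'-TAMRA/3'-BHQ-2 (50 nM final), after 15 min enzyme–compound preincubation at room temperature.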

[4] = Counterscreen for APE1 Inhibitors: Fluorescent Dye Displacement Validation Assay (AID 1707)
Summary of the method: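 Endpoint fluorescence read at 480 nm excitation / 540 nm emission; DNA-binding compounds lower signal by displacing 250 nM Thiazole Orange from 50 nM dsDNA containing a tetrahydrofuran abasic site, Tris-HCl pH7.5 buffer with NaCl and MgCl2.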

[5] = molecular target: Endonuclease 4 (Escherichia coli (strain K12)) (UniProt P0A6C1); assay: Counterscreen for APE1 Inhibitors: qHTS Validation Assay for Inhibitors of Endonuclease IV (AID 1708)
Summary of the method: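 The reaction buffer contained 50 mM Tris-HCl pH 7.5, 50 mM NaCl, 2 mM MgCl2, 1 mM DTT and 0.01% Tween-20. Incision of a 50 nM fluorophore/quencher THF substrate by 2 nM enzyme was measured kinetically.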

[6] = qHTS for differential inhibitors of proliferation of Plasmodium falciparum line 7G8 (AID 1815);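 note: parasite growth measured after three days of incubation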; note: potency is the fitted concentration of half-maximal effect
[7] = qHTS for differential inhibitors of proliferation of Plasmodium falciparum line GB4 (AID 1816); conditions: Potency: Plasmodium falciparum GB4 proliferation inhibition;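 note: parasite growth measured after 72 h incubation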; note: potency is the fitted concentration of half-maximal effect
[8] = qHTS for differential inhibitors of proliferation of Plasmodium falciparum line 3D7 (AID 1876); note: potency is the fitted concentration of half-maximal effect
[9] = qHTS for differential inhibitors of proliferation of Plasmodium falciparum line D10 (AID 1877);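 note: parasites grown with compound for 72 h before DNA staining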; note: potency is the fitted concentration of half-maximal effect
[10] = measured here: cell count channel max response
[11] = measured here: lipid channel max response

SMILES | outcome [1] | activity change, negative = inhibition ([2]; at 57.5 µM (top of the series)) | max response [2, 10] | max response [2, 11] | Potency [3] | Potency [4] | Potency [5] | Potency [6] | Potency [7] | Potency [8] | Potency [9] | activity change, negative = inhibition ([2]; at 25.7 µM (top of the series))
CCc1cccc2c3c([nH]c12)C(CC)(CC(=O)O)OCC3 (configuration not stated) | inactive | 2.38% (inactive) and -6.74% (inactive) | 1.96% and -60.6% | 5.72% and -61.2% | inactive | inactive | inactive | inactive | inactive | inactive | inactive | –
CN1CCN(CCCN2c3ccccc3Sc3ccc(Cl)cc32)CC1 | inactive | 2.24% (inactive) | -2.79% and -1.33% | -5.2% and 2.08% | inactive | inactive | – | 5.01 µM (active) | 10 µM (active) | 6.31 µM (active) | 12.6 µM (active) | -2.25% (inactive)
O=c1c(-c2ccc(O)cc2)coc2cc(O)cc(O)c12 | inactive | -6.97% (inactive) | 15.5% | 9.16% | inactive | inactive | inactive | – | – | – | inactive | –
CCC1(c2ccccc2)C(=O)NCNC1=O | inactive | 0.988% (inactive) and 9.51% (inactive) | 4.93% and -20.9% and 16.1% | 2.59% and -19% and 28.8% | – | inactive | inactive | inactive | inactive | inactive | inactive | -1.4% (inactive)
Clc1ccc(C(c2ccccc2Cl)C(Cl)Cl)cc1 (configuration not stated) | inactive | 11.4% (inactive) and -0.0471% (inactive) | 11% and -19.2% | 22.4% and -18.8% | inactive | inactive | inactive | inactive | inactive | inactive | inactive | –
O=C(C1CCCCC1)N1CC(=O)N2CCc3ccccc3C2C1 (configuration not stated) | inactive | 2.76% (inactive) | -17.9% | -16.6% | inactive | inactive | inactive | – | – | – | – | –
CCCCc1oc2ccccc2c1C(=O)c1cc(I)c(OCCN(CC)CC)c(I)c1 | inactive | -1.96% (inactive) | 0.489% | 1.02% | inactive | inactive | – | 2.82 µM (active) | 2.51 µM (active) | 2.82 µM (active) | 7.08 µM (active) | –
CN(C)CCC=C1c2ccccc2C=Cc2ccccc21 | inactive | 0.751% (inactive) | -6.8% and 1.02% | -7.37% and 4.03% | 4.47 µM (active) | inactive | – | 5.01 µM (active) | 11.2 µM (active) | 11.2 µM (active) | – | -1.76% (inactive)
CN1C(C(=O)Nc2ccccn2)=C(O)c2ccccc2S1(=O)=O | inactive | – | -1.41% | -3.03% | inactive | inactive | inactive | – | – | inactive | inactive | -1.27% (inactive)
Clc1ccccc1C(c1ccccc1)(c1ccccc1)n1ccnc1 | inactive | 9.89% (inactive) | -13.7% and 9.45% | -11.4% and 22.8% | inactive | inactive | – | 0.251 µM (active) | 0.316 µM (active) | 0.447 µM (active) | 0.631 µM (active) | 2.04% (inactive)
CN(C)CCOC(c1ccccc1)c1ccccc1 | inactive | 0.806% (inactive) | -10.1% and 40.8% | -13% and 41% | inactive | inactive | – | 3.98 µM (active) | – | inactive | inactive | -4.2% (inactive)
CCC1(C)CC(=O)NC1=O (configuration not stated) | – | 5.33% (inactive) and 1.46% (inactive) | 13.5% and 40.9% | 22.9% and 41% | inactive | inactive | inactive | inactive | inactive | inactive | inactive | –
Nc1nc2c(ncn2COC(CO)CO)c(=O)[nH]1 | inactive | -0.373% (inactive) | 0.439% and 44.9% | 0.456% and 46.2% | inactive | inactive | – | inactive | inactive | inactive | inactive | -0.899% (inactive)
COc1nc(C)nc(Cl)c1NC1=NCCN1 | inactive | – | -13% | -15% | inactive | inactive | inactive | inactive | inactive | inactive | inactive | -2% (inactive)
Cn1c(=O)c2c(ncn2C)n(C)c1=O | inactive | 9.95% (inactive) and -17.6% (inactive) | 6.09% and -15.3% | 17.2% and -15.6% | inactive | inactive | inactive | inactive | inactive | inactive | inactive | –
CNCCCC12CCC(c3ccccc31)c1ccccc12 | inactive | -1.14% (inactive) and 2.05% (inactive) | -12.7% and 1.78% and 3.8% | -13.9% and 1.75% and 6.48% | inactive | inactive | inactive | 11.2 µM (active) | 8.91 µM (active) | 10 µM (active) | – | -2.57% (inactive)
CN1CCN2c3ccccc3Cc3ccccc3C2C1 (configuration not stated) | – | 3.41% (inactive) | 10.1% | 10.4% | inactive | inactive | inactive | 10 µM (active) | 12.6 µM (active) | – | – | –
Nc1ccn([C@H]2CC[C@@H](CO)O2)c(=O)n1 | inactive | 0.404% (inactive) and -0.834% (inactive) | -7.59% and -3.68% | -4.32% and -4.82% | inactive | inactive | inactive | inactive | inactive | inactive | inactive | –
NS(=O)(=O)c1cc2c(cc1Cl)NCNS2(=O)=O | inactive | 7.4% (inactive) | -3.42% and 12.6% | -4.41% and 24.1% | – | inactive | inactive | inactive | – | inactive | inactive | 0.69% (inactive)

Source: PubChem BioAssay (NCATS)
